Reference: the supplement of paper PMC10849652
Targets with a hit are over-represented here; the source holds about 7,900 in all. About 0.6% of all pairs of compound and target were hits. A number with no mark means an inactive call.

Tests used:
Assay in all cases: log2 fold change, soluble protein after heating vs DMSO (PISA); higher = thermal stabilisation; K562 cells, 10 uM, 30 min; active = over 0.2 and 3.5 SD of the protein, either way, in both replicates (recomputed)
bafetinib = compound: Cc1ccc(NC(=O)c2ccc(CN3CC[C@H](N(C)C)C3)c(C(F)(F)F)c2)cc1Nc1nccc(-c2cncnc2)n1 [bafetinib]
Outline: (§1)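 K562 cells at 2×10^6 cells/mL were given 10 μM compound for 30 min. Aliquots then went through 3 min of heating across 48°C-58°C, were pooled, and were extracted in PBS with 0.5% NP-40 at 4°C, and the supernatant after 21,000xg for 90 min was quantified by TMTpro 16plex LC-MS/MS with channel sums equalised. Thermal stability relative to control samples, from duplicates, is given as log2 fold change.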

[1] = compound: Cc1cccc(CC(=O)N2CCc3c2ccc(-c2cn(C)c4ncnc(N)c24)c3F)n1
Outline: as §1

nilotinib = compound: Cc1cn(-c2cc(NC(=O)c3ccc(C)c(Nc4nccc(-c5cccnc5)n4)c3)cc(C(F)(F)F)c2)cn1 [nilotinib]
Outline: as §1

[2] = compound: Cc1nc(Nc2n[nH]c3c2CN(C(=O)N[C@H](CN(C)C)c2ccccc2)C3(C)C)c2sccc2n1
Outline: as §1

dasatinib = compound: Cc1nc(Nc2ncc(C(=O)Nc3c(C)cccc3Cl)s2)cc(N2CCN(CCO)CC2)n1 [dasatinib]
Outline: as §1

[3] = compound: Cc1ncc(-c2ccnc(Nc3ccc(S(C)(=O)=O)cc3)n2)n1C(C)C
Outline: as §1

[4] = compound: Cn1cc(-c2ccc3c(c2)CCN3C(=O)Cc2cccc(C(F)(F)F)c2)c2c(N)ncnc21
Outline: as §1

[5] = compound: Cn1cc(-c2ccc3nnc(C(F)(F)c4ccc5ncccc5c4)n3n2)cn1
Outline: as §1

tipifarnib = compound: Cn1cncc1[C@@](N)(c1ccc(Cl)cc1)c1ccc2c(c1)c(-c1cccc(Cl)c1)cc(=O)n2C [tipifarnib]
Outline: as §1

mubritinib = compound: FC(F)(F)c1ccc(/C=C/c2nc(COc3ccc(CCCCn4ccnn4)cc3)co2)cc1 [mubritinib]
Outline: as §1

[6] = compound: NC(=O)Nc1cc(-c2cccc(F)c2)sc1C(=O)N[C@H]1CCCNC1
Outline: as §1

[7] = compound: NC(=O)c1cnc(N[C@@H]2CCCC[C@@H]2N)nc1Nc1cccc(-n2nccn2)c1
Outline: as §1

[8] = compound: NC1(c2ccc(-c3nc4ccn5c(=O)[nH]nc5c4cc3-c3ccccc3)cc2)CCC1
Outline: as §1

[9] = compound: NCC(=O)Nc1ccc(-n2nc(C(F)(F)F)cc2-c2ccc3c(ccc4ccccc43)c2)cc1
Outline: as §1

entinostat = compound: Nc1ccccc1NC(=O)c1ccc(CNC(=O)OCc2cccnc2)cc1 [entinostat]
Outline: as §1

vorinostat = compound: O=C(CCCCCCC(=O)Nc1ccccc1)NO [vorinostat]
Outline: as §1

citarinostat = compound: O=C(CCCCCCNC(=O)c1cnc(N(c2ccccc2)c2ccccc2Cl)nc1)NO [citarinostat]
Outline: as §1

silmitasertib = compound: O=C(O)c1ccc2c(c1)nc(Nc1cccc(Cl)c1)c1ccncc12 [silmitasertib]
Outline: as §1

[10] = compound: O=C1NC(=O)C(c2cnc3ccccn23)=C1c1cn2c3c(cc(F)cc13)CN(C(=O)N1CCCCC1)CC2
Outline: as §1

[11] = compound: c1cc(OCCN2CCCCC2)cc(-c2n[nH]c3ccc(-c4nnc[nH]4)cc23)c1
Outline: as §1

Chain of UniProt P41091 (P41091 whole entry, looked up): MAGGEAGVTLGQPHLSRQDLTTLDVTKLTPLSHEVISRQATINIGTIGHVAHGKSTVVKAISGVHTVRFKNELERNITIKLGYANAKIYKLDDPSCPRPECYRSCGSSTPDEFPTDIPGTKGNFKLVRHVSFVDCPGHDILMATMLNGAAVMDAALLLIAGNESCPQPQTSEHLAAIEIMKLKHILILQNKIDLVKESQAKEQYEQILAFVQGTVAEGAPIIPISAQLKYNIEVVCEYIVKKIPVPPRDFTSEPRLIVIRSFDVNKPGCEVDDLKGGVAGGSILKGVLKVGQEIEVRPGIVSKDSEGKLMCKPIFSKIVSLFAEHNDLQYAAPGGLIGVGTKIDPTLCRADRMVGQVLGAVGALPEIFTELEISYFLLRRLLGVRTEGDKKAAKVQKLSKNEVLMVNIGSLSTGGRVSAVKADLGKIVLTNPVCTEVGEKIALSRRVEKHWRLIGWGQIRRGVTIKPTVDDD
Chain of UniProt Q6V1X1 (Q6V1X1 whole entry, looked up): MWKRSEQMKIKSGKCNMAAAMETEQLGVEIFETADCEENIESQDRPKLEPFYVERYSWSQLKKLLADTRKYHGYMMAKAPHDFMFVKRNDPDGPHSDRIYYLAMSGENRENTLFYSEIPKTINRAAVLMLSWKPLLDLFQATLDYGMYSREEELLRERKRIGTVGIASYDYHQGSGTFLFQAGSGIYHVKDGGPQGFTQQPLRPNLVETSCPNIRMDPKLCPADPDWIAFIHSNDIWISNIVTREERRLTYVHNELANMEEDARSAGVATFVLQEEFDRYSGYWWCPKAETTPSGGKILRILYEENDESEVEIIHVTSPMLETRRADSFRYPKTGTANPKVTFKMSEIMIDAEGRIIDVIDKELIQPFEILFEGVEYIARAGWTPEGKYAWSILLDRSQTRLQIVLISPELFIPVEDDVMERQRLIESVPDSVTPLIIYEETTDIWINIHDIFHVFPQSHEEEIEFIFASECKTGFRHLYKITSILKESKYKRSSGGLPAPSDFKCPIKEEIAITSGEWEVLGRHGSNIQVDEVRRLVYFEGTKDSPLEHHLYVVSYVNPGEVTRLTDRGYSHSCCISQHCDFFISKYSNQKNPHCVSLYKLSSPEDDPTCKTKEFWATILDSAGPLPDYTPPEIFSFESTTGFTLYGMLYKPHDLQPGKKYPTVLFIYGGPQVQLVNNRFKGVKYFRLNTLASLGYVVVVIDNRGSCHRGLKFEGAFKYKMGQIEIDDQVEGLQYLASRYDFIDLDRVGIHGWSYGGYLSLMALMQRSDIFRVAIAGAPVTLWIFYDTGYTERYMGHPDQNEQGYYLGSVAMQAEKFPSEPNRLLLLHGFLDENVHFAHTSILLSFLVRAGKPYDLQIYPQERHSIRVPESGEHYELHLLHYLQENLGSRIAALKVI
Chain of UniProt Q15075 (Q15075 whole entry, looked up): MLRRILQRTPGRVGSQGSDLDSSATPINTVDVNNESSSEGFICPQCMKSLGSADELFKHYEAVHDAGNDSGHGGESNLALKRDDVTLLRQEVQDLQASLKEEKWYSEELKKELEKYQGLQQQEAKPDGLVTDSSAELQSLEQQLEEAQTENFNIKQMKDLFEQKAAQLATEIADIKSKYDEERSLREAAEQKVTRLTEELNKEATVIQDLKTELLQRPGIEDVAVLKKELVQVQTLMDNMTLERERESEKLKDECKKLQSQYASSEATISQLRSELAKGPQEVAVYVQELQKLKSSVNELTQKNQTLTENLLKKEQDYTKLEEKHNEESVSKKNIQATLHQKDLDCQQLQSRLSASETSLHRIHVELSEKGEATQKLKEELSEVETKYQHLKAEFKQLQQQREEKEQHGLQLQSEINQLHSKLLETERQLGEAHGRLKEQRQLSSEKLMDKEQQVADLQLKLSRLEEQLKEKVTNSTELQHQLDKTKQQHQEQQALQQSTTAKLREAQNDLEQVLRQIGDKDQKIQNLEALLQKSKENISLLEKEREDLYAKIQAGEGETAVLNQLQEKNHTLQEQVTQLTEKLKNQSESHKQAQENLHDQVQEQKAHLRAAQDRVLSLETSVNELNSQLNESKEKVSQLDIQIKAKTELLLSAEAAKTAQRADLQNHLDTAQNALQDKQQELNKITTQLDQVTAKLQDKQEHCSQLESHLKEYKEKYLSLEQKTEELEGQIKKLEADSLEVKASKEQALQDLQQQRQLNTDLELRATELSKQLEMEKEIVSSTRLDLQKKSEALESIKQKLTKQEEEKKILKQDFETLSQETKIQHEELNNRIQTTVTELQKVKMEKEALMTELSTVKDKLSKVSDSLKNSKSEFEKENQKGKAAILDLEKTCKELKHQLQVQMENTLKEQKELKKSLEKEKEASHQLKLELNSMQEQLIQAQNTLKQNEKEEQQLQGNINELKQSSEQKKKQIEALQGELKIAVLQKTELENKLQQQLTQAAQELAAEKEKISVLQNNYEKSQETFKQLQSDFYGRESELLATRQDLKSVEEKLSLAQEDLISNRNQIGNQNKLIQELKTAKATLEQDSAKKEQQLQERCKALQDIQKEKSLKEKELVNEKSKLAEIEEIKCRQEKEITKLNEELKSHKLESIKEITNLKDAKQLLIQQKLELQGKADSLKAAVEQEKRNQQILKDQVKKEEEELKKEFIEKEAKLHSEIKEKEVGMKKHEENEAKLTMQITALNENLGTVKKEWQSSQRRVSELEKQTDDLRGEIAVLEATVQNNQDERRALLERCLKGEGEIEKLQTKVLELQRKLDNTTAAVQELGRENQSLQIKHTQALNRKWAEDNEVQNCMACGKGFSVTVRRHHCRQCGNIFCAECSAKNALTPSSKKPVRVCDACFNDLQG
Chain of UniProt P98173 (P98173 whole entry, looked up): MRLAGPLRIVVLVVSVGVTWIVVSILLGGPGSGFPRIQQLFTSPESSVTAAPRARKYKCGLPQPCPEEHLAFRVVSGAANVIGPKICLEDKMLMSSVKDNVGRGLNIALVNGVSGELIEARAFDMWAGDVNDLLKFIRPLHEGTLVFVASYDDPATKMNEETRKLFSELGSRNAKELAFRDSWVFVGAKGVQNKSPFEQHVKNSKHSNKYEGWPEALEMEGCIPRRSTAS
Chain of UniProt P17844 (P17844 whole entry, looked up): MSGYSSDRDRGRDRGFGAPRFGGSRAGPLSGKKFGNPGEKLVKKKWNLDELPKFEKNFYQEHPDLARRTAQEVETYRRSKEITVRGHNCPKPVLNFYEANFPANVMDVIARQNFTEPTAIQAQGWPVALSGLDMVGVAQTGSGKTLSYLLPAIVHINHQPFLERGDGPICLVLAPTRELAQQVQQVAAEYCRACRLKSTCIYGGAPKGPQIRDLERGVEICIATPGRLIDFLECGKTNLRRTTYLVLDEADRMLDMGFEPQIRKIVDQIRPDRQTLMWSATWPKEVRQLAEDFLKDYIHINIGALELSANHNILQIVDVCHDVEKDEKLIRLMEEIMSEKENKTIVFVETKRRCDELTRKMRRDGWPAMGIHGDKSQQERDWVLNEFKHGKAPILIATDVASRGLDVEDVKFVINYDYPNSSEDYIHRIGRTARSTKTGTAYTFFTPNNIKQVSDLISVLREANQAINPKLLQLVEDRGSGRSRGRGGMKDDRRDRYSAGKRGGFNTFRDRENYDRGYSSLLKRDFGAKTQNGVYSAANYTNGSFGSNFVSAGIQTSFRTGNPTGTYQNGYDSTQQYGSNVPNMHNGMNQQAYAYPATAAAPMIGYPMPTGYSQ
Chain of UniProt Q9UPT5 (Q9UPT5 whole entry, looked up): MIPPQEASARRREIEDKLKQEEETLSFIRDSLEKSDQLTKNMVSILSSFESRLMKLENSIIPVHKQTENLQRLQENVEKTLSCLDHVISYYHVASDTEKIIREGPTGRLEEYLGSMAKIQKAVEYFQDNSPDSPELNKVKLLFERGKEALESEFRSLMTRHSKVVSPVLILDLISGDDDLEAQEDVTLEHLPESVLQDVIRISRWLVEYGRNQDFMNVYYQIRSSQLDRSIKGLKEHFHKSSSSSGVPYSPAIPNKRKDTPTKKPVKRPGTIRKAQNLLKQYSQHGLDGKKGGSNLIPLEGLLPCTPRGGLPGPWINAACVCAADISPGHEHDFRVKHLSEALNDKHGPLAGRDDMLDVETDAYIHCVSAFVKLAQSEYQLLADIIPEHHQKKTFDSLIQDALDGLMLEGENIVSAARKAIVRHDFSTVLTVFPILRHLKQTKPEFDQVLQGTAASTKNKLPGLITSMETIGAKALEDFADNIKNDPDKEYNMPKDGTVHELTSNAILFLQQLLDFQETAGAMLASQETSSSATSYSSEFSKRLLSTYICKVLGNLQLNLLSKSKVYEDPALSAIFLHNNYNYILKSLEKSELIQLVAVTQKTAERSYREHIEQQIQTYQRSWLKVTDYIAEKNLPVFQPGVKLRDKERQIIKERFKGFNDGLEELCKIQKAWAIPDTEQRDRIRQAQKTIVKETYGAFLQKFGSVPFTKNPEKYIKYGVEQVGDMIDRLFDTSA
Chain of UniProt Q96DF8 (Q96DF8 whole entry, looked up): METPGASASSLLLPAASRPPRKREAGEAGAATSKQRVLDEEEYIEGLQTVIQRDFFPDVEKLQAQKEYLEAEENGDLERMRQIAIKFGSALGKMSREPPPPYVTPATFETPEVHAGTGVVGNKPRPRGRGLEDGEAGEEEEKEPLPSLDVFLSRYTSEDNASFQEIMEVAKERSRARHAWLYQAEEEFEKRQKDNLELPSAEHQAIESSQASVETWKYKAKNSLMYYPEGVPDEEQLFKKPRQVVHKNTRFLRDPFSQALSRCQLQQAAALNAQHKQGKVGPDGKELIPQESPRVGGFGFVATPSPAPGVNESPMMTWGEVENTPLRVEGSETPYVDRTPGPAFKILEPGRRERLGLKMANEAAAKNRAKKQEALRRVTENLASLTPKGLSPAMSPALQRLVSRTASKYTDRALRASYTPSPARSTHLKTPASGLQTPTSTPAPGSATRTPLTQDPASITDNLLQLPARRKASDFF

Target | log2 fold change (bafetinib) | log2 fold change [1] | log2 fold change (nilotinib) | log2 fold change [2] | log2 fold change (dasatinib) | log2 fold change [3] | log2 fold change [4] | log2 fold change [5] | log2 fold change (tipifarnib) | log2 fold change (mubritinib) | log2 fold change [6] | log2 fold change [7] | log2 fold change [8] | log2 fold change [9] | log2 fold change (entinostat) | log2 fold change (vorinostat) | log2 fold change (citarinostat) | log2 fold change (silmitasertib) | log2 fold change [10] | log2 fold change [11]
EXOC7 (UniProt Q9UPT5) | -0.026 | 0.014 | -0.046 | -0.139 | -0.234 | -0.035 | 0.002 | 0 | -0.089 | -0.011 | 0.009 | -0.142 | -0.223 | -0.022 | 0.04 | 0.09 | 0.077 | 0.052 | 0.028 | -0.012
ESS2 (UniProt Q96DF8) | -0.186 | -0.07 | 0.013 | -0.048 | 0.011 | 0.019 | -0.061 | -0.081 | 0.038 | 0.008 | 0.036 | 0.048 | -0.078 | 0.069 | -0.027 | -0.012 | 0.014 | 0.04 | 0.033 | -0.017
DDX5 (UniProt P17844) | 0.272 | 0.018 | 0.166 | -0.092 | -0.19 | 0.076 | 0.029 | 0.046 | -0.155 | 0.326 | -0.139 | -0.032 | -0.21 | -0.135 | 0.067 | 0.073 | 0.072 | -0.088 | -0.158 | -0.039
EEA1 (UniProt Q15075) | -0.043 | -0.021 | 0.013 | 0 | 0.061 | 0.004 | -0.015 | 0.028 | 0.007 | 0.041 | 0.013 | -0.014 | 0.006 | -0.014 | -0.023 | 0.004 | -0.001 | 0.015 | 0.006 | -0.043
EIF2S3 (UniProt P41091) | 0.133 | -0.023 | -0.04 | 0.072 | 0.043 | 0.014 | -0.081 | -0.052 | 0.019 | -0.017 | 0.034 | 0.006 | 0.163 | 0.025 | -0.001 | 0 | -0.044 | -0.001 | 0.066 | -0.154
DYRK1A isoform 2 (UniProt Q13627) | -0.073 | 0.02 | -0.005 | -0.056 | -0.098 | -0.047 | 0.021 | -0.046 | -0.042 | 0.034 | -0.225 (active) | -0.034 | -0.115 | -0.064 | 0.028 | 0.056 | 0 | -0.292 (active) | -0.029 | –
DIP2A (UniProt Q14689) | -0.005 | -0.019 | 0.005 | -0.07 | -0.04 | 0.01 | 0.043 | -0.053 | 0.02 | 0.002 | -0.056 | 0.007 | -0.356 | 0.017 | 0.002 | 0.031 | 0.043 | 0.1 | -0.016 | 0.004
EED, A0A5F9ZI63 | 0.019 | -0.024 | -0.027 | 0.043 | 0.015 | -0.025 | -0.076 | -0.029 | -0.014 | -0.066 | 0.03 | 0.053 | 0.037 | -0.029 | -0.039 | 0.021 | 0.098 | 0.078 | 0.065 | -0.078
FAM3A (UniProt P98173) | -0.027 | 0.023 | 0.007 | -0.044 | 0.036 | -0.001 | 0.031 | -0.03 | 0.042 | 0 | 0.022 | -0.028 | -0.21 (active) | 0.006 | -0.097 | -0.01 | 0 | -0.015 | 0.034 | -0.028
DHRS3 (UniProt O75911) | 0.027 | 0.017 | 0.101 | -0.031 | 0.188 | -0.025 | 0.323 (active) | 0.164 | 0.012 | 0.081 | -0.032 | -0.047 | -0.081 | -0.06 | 0.05 | -0.084 | 0.024 | 0.009 | 0.046 | -0.06
DCTN1 isoform 4 (UniProt Q14203) | 0.057 | 0.037 | -0.052 | -0.052 | -0.256 | -0.018 | 0.003 | -0.015 | -0.054 | 0.038 | 0.002 | -0.052 | -0.033 | 0.019 | 0.049 | 0.029 | 0.007 | 0.046 | 0.081 | -0.089
EIF4A1 (UniProt P60842) | 0.032 | 0.014 | -0.135 | -0.063 | -0.114 | -0.047 | 0.036 | -0.022 | -0.058 | -0.08 | 0.148 | -0.08 | -0.029 | -0.044 | 0.079 | 0.068 | 0.088 | -0.01 | -0.01 | -0.05
DNM2 (UniProt P50570) | -0.035 | 0 | -0.054 | -0.003 | -0.099 | 0 | 0.075 | 0.007 | -0.071 | 0.017 | -0.019 | -0.037 | -0.153 | -0.023 | 0.005 | 0.03 | 0.051 | -0.054 | 0.008 | -0.014
EXOC8 (UniProt Q8IYI6) | -0.081 | 0.071 | -0.054 | -0.137 | -0.1 | -0.012 | -0.015 | 0.028 | -0.038 | 0.039 | 0.044 | -0.044 | -0.373 (active) | -0.039 | 0.108 | 0.051 | 0.084 | 0.035 | 0.045 | -0.062
DPP8 (UniProt Q6V1X1) | -0.054 | -0.035 | 0.027 | -0.019 | 0.014 | -0.001 | 0.048 | 0.054 | 0.065 | 0.036 | -0.243 | -0.126 | -0.04 | -0.079 | -0.124 | -0.021 | -0.325 (active) | 0.063 | -0.114 | 0.219
